SARS 3CLpro inh: SARS-CoV 3CLpro protease inhibitors, primary screen, biochemical, quenched FRET. Replicase polyprotein 1ab (Severe acute respiratory syndrome coronavirus), P0C6X7. recombinant SARS-CoV 3CLpro, quenched FRET peptide cleavage. inhibition, % at 6 µM. hit rate 0.14% among 290,000. AID 1706, 2009; in the data active = inhibition above about 12%
PfHsp40 rescue: rescue of yeast from PfHsp40 toxicity, primary screen, S. cerevisiae, ATP luminescence. S. cerevisiae expressing PfHsp40, growth rescue. growth rescue, % at 12.5 µM. hit rate 0.68% among 340,000; in the data active = growth rescue above about 28%, passing the limit was not always enough;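 also: yeast W303a lacking pdr1 and pdr3 grown in galactose medium; growth measured after three days at 30 °C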
PrP 5UTR inh: inhibition of PrP 5' UTR reporter expression; cell-based PrP 5' UTR mRNA reporter, plate reader; inhibition, % (test concentration not listed); hit rate 0.35% among 340,000; AID 488862, 2010; in the data active = inhibition above about 52%
BH1578 lux ind: inducers of Vibrio cholerae quorum light production without autoinducers, primary screen, BH1578 luxS cqsA deficient, single point; V. cholerae BH1578 lux reporter, luminescence, 6 h; activation, % at 18.7 µM; hit rate 0.16% among 350,000; AID 588436, 2011; in the data active = activation mostly above about 9.7%, no sharp cut-off
SSB-PriA inh: inhibitors of Klebsiella pneumoniae PriA binding to SSB C-terminal tail, primary screen, biochemical, AlphaScreen; AlphaScreen SSBct-PriA binding, biotinylated peptide; inhibition, % at 33 µM; hit rate 0.6% among 430,000; AID 1272365, 2023; in the data active = inhibition mostly above about 37%, no sharp cut-off; inactive = mostly below about 20%
PrPC surface inh: inhibitors of human cell surface prion protein PrPC, primary screen, cell-based, TR-FRET | Major prion protein (Homo sapiens), P04156 | TR-FRET read-out | inhibition, % at 13.8 µM | hit rate 0.43% among 370,000 | AID 720596, 2013; in the data active = inhibition above about 24%
Large screens that a line does not name were inactive; ! = a repeat was not active. Rows were chosen to be rich in hits. Some 1.6% of all compounds tested hit in one or more screens of this group.

O=C(Nc1ccc2nc(-c3ccccc3)[nH]c2c1)c1ccco1	none
O=c1[nH][nH]c(=O)c2ncccc12	SSB-PriA inh 61.3 (no result: SARS 3CLpro inh, PfHsp40 rescue, PrP 5UTR inh, BH1578 lux ind, PrPC surface inh)
COc1cc2nc(N3CCNCC3)nc(N)c2cc1OC	PfHsp40 rescue 185.8, SSB-PriA inh 46.4
O=C(O)/C(=C\c1ccc(-c2ccc(F)cc2)o1)c1ccccc1	PfHsp40 rescue 37
COc1ccccc1C1C([N+](=O)[O-])=CC([N+](=O)[O-])=CN1C (configuration not stated)	none
OCCN(CCO)c1ccc2ccccc2c1	none
Cc1cc(F)ccc1S(=O)(=O)N(C(=O)c1ccncc1)c1ccc(OC(=O)c2ccncc2)cc1	PfHsp40 rescue 421.5
COC(=O)C1CC(Oc2ccccc2F)CN1C(=O)CSCc1ccccc1 (configuration not stated)	none (no result: SARS 3CLpro inh, PfHsp40 rescue, PrP 5UTR inh, BH1578 lux ind, PrPC surface inh)
N#Cc1nc(-c2cccs2)oc1NCc1ccccc1	none
CC(=O)Oc1ccc2ccccc2c1C(NC(=O)Cc1ccccc1)c1ccc(Cl)cc1 (configuration not stated)	PfHsp40 rescue 40.4
O=C(N1CCOCC1)C12CC3CC(C1)CC(C(=O)N1CCOCC1)(C3)C2	BH1578 lux ind 5.6
Cc1ccc(C(=O)Nc2nsc(-c3ccccc3)n2)cc1	none (no result: SARS 3CLpro inh, PfHsp40 rescue, PrP 5UTR inh, BH1578 lux ind, PrPC surface inh)
CCc1c(C)nc2ccc(Br)cc2c1SCCC#N	PrPC surface inh 47.1
O=C(NCCSc1c(-c2ccc(Br)cc2)[nH]c2ccccc12)c1cccs1	none (no result: SARS 3CLpro inh, PfHsp40 rescue, PrP 5UTR inh, BH1578 lux ind, PrPC surface inh)
Cc1ccc(NC(=O)c2ccccc2NC(=O)C2COc3ccccc3O2)c(C(=O)c2ccccc2)c1 (configuration not stated)	SSB-PriA inh 61.0 (no result: SARS 3CLpro inh, PfHsp40 rescue, PrP 5UTR inh, BH1578 lux ind, PrPC surface inh)
COc1ccccc1CNC(=O)C1=Cc2cc(C)ccc2OC=C1	none (no result: SARS 3CLpro inh, PfHsp40 rescue, PrP 5UTR inh, BH1578 lux ind, PrPC surface inh)
CC1=CC(=O)CC(=O)N1CC(=O)Nc1nc(-c2ccccn2)cs1	SSB-PriA inh 84.0 (no result: SARS 3CLpro inh, PfHsp40 rescue, PrP 5UTR inh, BH1578 lux ind, PrPC surface inh)
Cc1ccccc1C(=O)N1CCN(CCNC(=O)C(=O)Nc2ccc(Br)cc2)CC1	SSB-PriA inh 39.0
O=C(c1cc([N+](=O)[O-])ccc1Cl)N1c2ccccc2Sc2ccccc21	SSB-PriA inh 62
COc1ccc(OC)c2sc(N(CCCn3ccnc3)C(=O)c3ccco3)nc12	SSB-PriA inh 59 (no result: SARS 3CLpro inh, PfHsp40 rescue, PrP 5UTR inh, BH1578 lux ind, PrPC surface inh)
CCn1nnnc1NCc1ccc(Cl)cc1	none
Cc1oncc1C(=O)NCCn1ccnc1-c1ncccn1	SSB-PriA inh 46 (no result: SARS 3CLpro inh, PfHsp40 rescue, PrP 5UTR inh, BH1578 lux ind, PrPC surface inh)
C=CCC[C@@H](Cc1ccc(F)cc1)C(=O)OC[C@@H]1CCCN1C(=O)[C@H](CC=C)CC(=O)N[C@H](CO)Cc1ccccc1	PfHsp40 rescue 45.4 (no result: SARS 3CLpro inh)
Cc1ncn(CC(=O)N2CCN(c3ccc(-n4cncn4)nn3)CC2)c(=O)c1C	none (no result: SARS 3CLpro inh, PfHsp40 rescue, PrP 5UTR inh, BH1578 lux ind, PrPC surface inh)
CCc1sc(N(C(=O)Cc2ccccc2)c2ccccc2)nc1-c1ccccc1	none
C=CCOC(=O)C1=C[C@@H](c2coc3ccccc3c2=O)C[C@@H](OCCCCO)O1	none (no result: SARS 3CLpro inh)
CCOC(=O)/C(=N\Nc1ccccc1)N1CC1	none (no result: SSB-PriA inh)
CCCCNc1c(-c2ccc(SC(C)CC)cc2)nc2cnccn12 (configuration not stated)	PfHsp40 rescue 860.1 (no result: SARS 3CLpro inh, PrPC surface inh)
O=[N+]([O-])c1ccc(O)c(CSc2nnnn2-c2ccccc2)c1	SSB-PriA inh 99
O=C(Cc1ccc2c(c1)OCO2)Nc1nc2c(s1)COc1ccccc1-2	none (no result: SARS 3CLpro inh, PfHsp40 rescue, PrP 5UTR inh, BH1578 lux ind, PrPC surface inh)
CCOc1ccccc1C(=O)NCCn1ccnc1-c1ncccn1	SSB-PriA inh 55 (no result: SARS 3CLpro inh, PfHsp40 rescue, PrP 5UTR inh, BH1578 lux ind, PrPC surface inh)
Cc1cc(C)cc(C(=O)N2CCN(c3nccn3-c3cccc(Cl)c3)CC2)c1	none (no result: SARS 3CLpro inh, PfHsp40 rescue, PrP 5UTR inh, BH1578 lux ind, PrPC surface inh)
Cc1cc(C)cc(OCCNS(=O)(=O)c2ccccc2Cl)c1	none (no result: SARS 3CLpro inh, PfHsp40 rescue, PrP 5UTR inh, BH1578 lux ind, PrPC surface inh)
Cc1ccccc1Cn1cc(NC(=O)c2cc(-c3cccs3)on2)cn1	none
Oc1ccc(N=Nc2ccc3c(c2)OCCO3)c2cccnc12	PfHsp40 rescue 268
COc1ccc(Nc2ccc(S(=O)(=O)N3CCCCC3)cc2[N+](=O)[O-])cc1OC	SSB-PriA inh 69.8
Cc1cc2nc(NC(=O)c3cc(Cl)sc3Cl)sc2cc1C	none (no result: SARS 3CLpro inh, PfHsp40 rescue, PrP 5UTR inh, BH1578 lux ind, PrPC surface inh)
CCOC(=O)c1ccc(NC(=O)c2cccn(Cc3ccccc3Cl)c2=O)cc1	none (no result: SARS 3CLpro inh, PfHsp40 rescue, PrP 5UTR inh, BH1578 lux ind, PrPC surface inh)
O=NN(CCc1ccncc1)c1ccc(OCc2ccccc2)cc1	PfHsp40 rescue 387.7

Compound activity from PubChem BioAssay.
